Ba/F3 V617F tox = loss of viability in JAK2V617F-driven Ba/F3 cells; Ba/F3 EpoR-JAK2V617F viability, ATP luminescence; inhibition, % at 5.6 µM; hit rate 1.1% among 220,000;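 active = inhibition above the campaign mean plus 3 SD over all tested compounds, cut at about 24% in these data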;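 also: cytokine-independent growth of Ba/F3 cells driven by EpoR plus mutant JAK2; 0% = DMSO-treated cells and 100% = JAK inhibitor I control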
IEC-6 tox = IEC-6 cytotoxicity, counter-screen for KLF5 inhibitors; luminescence viability; inhibition, % at 5 µM; hit rate 0.78% among 290,000; AID 1825;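 also: 0% = plate median of test compound wells and 100% = cytotoxic reference compound wells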
BaF3 tox = reduces parental Ba/F3 cell viability, JAK2V617F counter-screen; inhibition, % at 5.6 µM; hit rate 1.1% among 220,000; AID 1486; CellTiter-Glo ATP luminescence;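 active = inhibition above a per-campaign cutoff, the mean inhibition of all tested compounds plus 3 SD, cut at about 27% in these data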;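 also: 0% = DMSO wells and 100% = JAK Inhibitor I control wells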
KLF5 inhibitor = kruppel-like factor 5 inhibition. DLD-1 KLF5 promoter-luciferase reporter, luminescence. inhibition, % at 5 µM. hit rate 0.23% among 290,000;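 active = inhibition above a per-plate limit of that plate's mean compound inhibition plus 3 SD, cut at about 60% in these data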;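 also: 0% = DMSO wells and 100% = LY294002 at 200 µM; higher means less KLF5 promoter-driven luciferase light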
APP 5UTR inh = APP translation inhibition; SH-SY5Y APP 5'UTR-luciferase reporter, luminescence; inhibition, % at 2 µM; hit rate 0.82% among 190,000;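 active = inhibition above a set limit, derived from the sample mean plus 3 SD, cut at about 45% in these data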
IEC-6 tox confirm = IEC-6 cytotoxicity, confirmation assay; inhibition, % at 5 µM; IEC-6 rat intestinal epithelial viability, luminescence; AID 1907; hit rate 63% among 1,900; shares compounds with IEC-6 tox;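 also: 0% = vehicle and 100% = reference cytotoxic drug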
* = called active by the depositor; · = no result given. In the library only some 1.9% were active in any assay of this set; here they are far more common. Rule as the data show it, unless noted: active = inhibition above about 22%; inactive = the rest.

SMILES	Ba/F3 V617F tox	IEC-6 tox	BaF3 tox	KLF5 inhibitor	APP 5UTR inh	IEC-6 tox confirm
CC(C)(C)c1ccc(C(=O)Nc2ccc(C(=O)NCc3cccnc3)cc2)cc1	·	98.5*	·	20.3	·	90.8*
COc1cccc(Oc2cnc(N)nc2-c2ccc(OC)cc2O)c1	68.4*	45.4*	62.1*	35.4	60.8*	33.0*
Brc1ccc2c(c1)CN1CCCC1=N2	·	33.5*	·	-6.9	·	11.6
COc1cccc(CNc2ncc(C(=O)Nc3cc(OC)c(OC)c(OC)c3)c(C)n2)c1	·	29.8*	·	22.4	·	11.5
CN1CCc2cc3c(c4c2[C@H]1[C@H](O)c1ccccc1-4)OCO3	64.8*	43.5*	64.7*	-8.4	3.5	4.5
CCOC(=O)c1ccc(-c2c(-c3cc(OC)c(OC)c(OC)c3)noc2C)cc1F	·	76.4*	·	59.3	·	57.2*
CC(NC(=O)C1CCC(CNc2c(N3CCCCC3)c(=O)c2=O)CC1)c1ccccc1 (stereo unspecified)	-2.0	-5.6	-5.6	-6.1	·	·
Cn1cnc([N+](=O)[O-])c1Sc1ncnc2nc[nH]c12	55.7*	34.9*	28.9*	-4.8	·	46.6*
CC(=O)c1cccc(NC(=S)Nc2cccc3ccccc23)c1	·	28.0*	·	-37.5	·	-0.9
CC(=O)C1C(c2ccc(Cl)cc2)c2c(noc2C)CC1(C)O (stereo unspecified)	-1.3	-3.2	0.6	5.5	·	·
CCOC(=O)c1ccccc1NC(=O)Cn1c(=O)n(Cc2ccccc2)c(=O)c2c(C)c(C)sc21	0.6	2.4	1.6	-38.1	0.3	·
Cc1ccc2nc(SCc3nnc(-c4ccccc4Br)o3)[nH]c2c1	-4.1	22.4*	3.7	-7.3	-16.0	15.1
Cc1ccccc1NC(=O)CSc1nc2scc(C)c2c(=O)[nH]1	·	36.7*	·	-15.7	·	20.7
CCN(CC)CCNC(=O)c1cc2c(-c3ccc(Cl)cc3)nn(C)c2s1	3.2	9.1	7.8	-11.9	9.3	·
CCCCn1c(SCc2c(C)noc2C)nc2cc(S(N)(=O)=O)ccc21	68.2*	30.3*	62.3*	-24.8	-10.8	7.3
CCOc1ccc(OCC)c(NC(=O)CN2CCN(CC(=O)NC(C)C)CC2)c1	·	0.3	·	-0.5	·	·
CC[n+]1c(/C=C/N(C)c2ccccc2)n(-c2ccccc2)c2ccc(-c3nc4ccccc4s3)cc21	·	58.5*	·	29.2	·	11.9
Cn1cc(CNCc2cn[nH]c2-c2ccc(F)cc2)c(-c2ccc3c(c2)OCCO3)n1	4.1	5.8	13.8	-8.8	-15.4	·
Cc1ccc(C)c(Nc2cc(C)nc(-c3ccccc3O)n2)c1	·	48.3*	·	35.1	·	26.9*
CCNC(=S)NNC(=O)CCn1cc(C)cn1	2.8	0.8	3.4	20.2	3.5	·
COc1ccc(OCc2nnc(SCC(=O)Nc3nnc(C4CC4)s3)n2C)cc1	·	3.7	·	-16.5	·	·
CCn1c(=S)sc2c(=O)n(CC(=O)Nc3ccc(Cl)cc3)c(C)nc21	·	-0.8	·	-11.4	·	·
COc1ccc(N2CCN(CCCn3c(=S)[nH]c4ccccc4c3=O)CC2)cc1	·	43.0*	·	3.7	·	13.4
COc1ccccc1C(=O)Nc1ccc2c(c1)nc(CCNC(=O)c1ccco1)n2C	·	69.3*	·	28.2	·	53.3*
COc1cc2c(cc1OC)C(c1cccs1)N(C(=O)C(C)C)CC2 (stereo unspecified)	-2.2	-1.4	6.4	-1.4	-15.3	·
SMILES	Ba/F3 V617F tox	IEC-6 tox	BaF3 tox	KLF5 inhibitor	APP 5UTR inh	IEC-6 tox confirm
CCc1nccn1CCC(=O)NC1CCCc2c1cnn2-c1ccc(F)cc1F (stereo unspecified)	·	5.9	·	-7.0	·	·
O=S(=O)(NCc1ccccc1)c1ccc(S(=O)(=O)NCC2CCCO2)cc1 (stereo unspecified)	-4.2	-2.0	-0.3	-2.5	4.2	·
CC(C)n1cc(NC(=O)c2cc(-c3ccccc3)on2)cn1	40.8*	64.1*	27.6*	-2.7	76.8*	46.2*
CCOC(=O)[C@@H]1[C@H]2COc3cc(OC)ccc3[C@@H]2N2C(=O)N(c3ccc(Cl)cc3)C(=O)[C@@]12C	·	2.3	·	-44.5	·	·
Cc1ccc(Nc2nc(-c3sc(C)nc3C)cs2)cc1	·	75.0*	·	37.3	·	52.4*
COc1ccc2[nH]c3c4c(ccc3c2c1)C(=O)C=CC4=O	45.8*	56.7*	7.7	-21.8	·	9.7
CS(=O)(=O)c1ccc(C(=O)NC2CCCc3ccccc32)cc1 (stereo unspecified)	-0.6	0.4	4.2	16.1	-46.9	·
CCOC(=O)C1CCN(c2c(NCc3ccc(C(=O)N(C)Cc4ccccc4)cc3)c(=O)c2=O)CC1	-0.3	-10.8	3.2	-40.1	3.7	·
Cc1ccc(S(=O)(=O)c2ccc([N+](=O)[O-])cn2)cc1	·	101.4*	·	46.6	·	13.2
CCOC(=O)c1[nH]c(C)c(C(=O)Nc2ccccc2C)c1C	71.0*	56.1*	66.5*	47.3	84.2*	51.1*
Cc1cnc(NC(=O)c2cc3ccccc3o2)s1	-1.7	2.4	0.6	-172.2	-94.6	·
COc1cc2c(c(OC)c1OC)C(=O)CC2	-1.4	1.8	-1.9	-27.9	·	·
Cc1c(C(=O)OCC(C)C)[nH]c2c1C(=O)CC(c1ccco1)C2 (stereo unspecified)	78.7*	80.9*	75.7*	46.6	95.7*	57.0*
CC(=NC1CC1)c1c(-c2ccccc2)[nH]n(-c2nc3ccccc3s2)c1=O	-0.2	-2.1	5.2	-47.5	-5.6	·
CCN(CC)CCOc1ccc(Br)cc1	-0.4	2.3	2.2	8.4	0.6	·
CC(=O)N1CCc2c(sc3c2c(=O)n(-c2ccccc2)c(=O)n3CC(=O)NCC2CCCO2)C1 (stereo unspecified)	·	-6.1	·	-33.7	·	·
CCOC(=O)c1cnn(-c2ccccc2)c1NC(=O)CSc1nnc(-c2cccs2)n1CC	-1.4	24.3*	4.5	-18.5	4.2	-8.4
N#CC1=C(N)Oc2ccc3ccccc3c2C1c1cccnc1 (stereo unspecified)	53.2*	55.0*	34.1*	46.6	54.5*	48.3*
CCOc1ccccc1NC(=O)CN(c1ccc(Cl)cc1)S(C)(=O)=O	·	-3.8	·	-24.5	·	·
CC1=C(CC(=O)NCC(=O)NCC(=O)O)c2cc(F)ccc2/C1=C/c1ccc(S(C)=O)cc1 (stereo unspecified)	·	2.6	·	-7.6	·	·
CCS(=O)(=O)c1ncc(Cl)c(C(=O)Nc2ccc(S(=O)(=O)N3CCC(C)CC3)cc2)n1	·	95.9*	·	42.9	·	7.9
Cc1cccc(Nc2nc(N3CCOCC3)nc(N3CCOCC3)n2)c1	·	63.6*	·	-34.9	·	36.6*
Cc1cc(C)c2c(N)c(C(=O)c3ccccc3)sc2n1	-0.8	0.5	-0.8	-4.5	·	·
O=C1N/C(=C/c2ccc(N3CCCC3)cc2)C(=O)N1c1ccccc1	-3.6	-6.6	-0.1	-2.6	-38.8	·
COc1ccc(/C=C2\COc3ccccc3C2=O)c(OC)c1	·	26.0*	·	-58.3	·	-2.6
SMILES	Ba/F3 V617F tox	IEC-6 tox	BaF3 tox	KLF5 inhibitor	APP 5UTR inh	IEC-6 tox confirm
Cc1sc2ncnc(Nc3ccccc3)c2c1C	1.5	7.6	7.5	-20.2	·	·
COC(=O)C1=C(NC(=O)c2ccc(C)cc2)CCS1	0.4	-0.9	4.0	-33.8	5.3	·
NNC(=O)c1ccc(NS(=O)(=O)c2ccc(Br)cc2)cc1	2.7	-0.8	5.3	-20.9	·	·
CCOc1ccc(C(=O)NC(=S)Nc2cccc(S(=O)(=O)NC3=NCCC3)c2)cc1	72.3*	64.9*	79.5*	57.4	89.0*	46.1*
c1ccc(Nc2nc(N3CCOCC3)nc(N3CCOCC3)n2)cc1	-1.6	8.0	2.8	-20.5	24.5	·
CCNC(=S)NNC(=O)c1cc(-c2cccc(OC)c2)nc2ccccc12	-1.0	-0.6	5.6	-10.2	18.5	·
